About 79,000 compounds went through this panel and 15% of them were active in at least one assay; those are over-represented in the sample as a whole. Calls of active or inactive are those of the source. Rule as the data show it: active = growth inhibition above about 70%; inactive = the rest.
What was measured:
[1] = NCI Yeast Anticancer Drug Screen. Data for the rad50 strain (AID 155);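 also: 0% = growth of vehicle-only cultures of the same strain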; conditions: S. cerevisiae rad50 strain growth inhibition, hits give high values
Outline: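 DNA repair mutant yeast, compound exposure, growth read-out; inhibition is taken relative to vehicle.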

[2] = NCI Yeast Anticancer Drug Screen. Data for the mec2-1 strain (AID 157); conditions: S. cerevisiae mec2-1 strain, hits give high values
Outline: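 Mutant yeast (mec2-1) grown with compound; growth inhibition relative to vehicle control reported.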

[3] = NCI Yeast Anticancer Drug Screen. Data for the sgs1 mgt1 strain (AID 161);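 also: 0% = growth of cultures given vehicle only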; conditions: S. cerevisiae sgs1 mgt1 strain, hits give high values
Outline: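 Compounds are added to genetically altered yeast, and growth is compared with cultures given vehicle alone to give percent inhibition.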

[4] = NCI Yeast Anticancer Drug Screen. Data for the cln2 rad14 strain (AID 165);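 also: 0% = growth equal to vehicle treated cultures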; conditions: S. cerevisiae cln2 rad14 strain, hits give high values
Outline: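 Readout is yeast growth inhibition versus vehicle-treated controls, using a strain with cln2 and rad14 alterations exposed to compound.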

[5] = NCI Yeast Anticancer Drug Screen. Data for the bub3 strain (AID 167); conditions: S. cerevisiae bub3 mutant strain, hits give high values
Outline: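 In this screen, a yeast mutant lacking normal mitotic checkpoint function is challenged with compound. Relative growth versus vehicle gives the inhibition value.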

[6] = NCI Yeast Anticancer Drug Screen. Data for the mlh1 rad18 strain (AID 175); conditions: S. cerevisiae mlh1 rad18 strain growth inhibition, hits give high values
Outline: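 Genetically defined yeast (DNA repair-deficient) exposed to compounds; growth inhibition determined relative to vehicle.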

[7] = at 5.0 µM (retest, dose inferred, filed as 0.5)
[8] = at 50.0 µM (retest, dose inferred, filed as 5.0)

Measured: growth inhibition

C=C(C)COc1cc(NC(=S)OC(C)C)ccc1Cl
active: [1]; [8] 90% | [2]; [8] 93% | [2]; at 50.0 µM 83.8% | [3]; [8] 88% | [3]; at 50.0 µM 90.1% | [4]; [8] 86% | [4]; at 50.0 µM 88.2% | [5]; [8] 93% | [5]; at 50.0 µM 88.3% | [6]; [8] 92% | [6]; at 50.0 µM 83.6%
inactive: [1]; [7] 16% | [1]; at 50.0 µM 51.8% | [2]; [7] 16% | [3]; [7] 8% | [4]; [7] 6% | [5]; [7] 20% | [6]; [7] 12%

Cc1ccc(C2(O)c3ccccc3-c3ccccc32)cc1
active: [1]; [8] 98% | [1]; at 50.0 µM 99.2% | [2]; [8] 100% | [2]; at 50.0 µM 99.2% | [3]; [8] 99% | [3]; at 50.0 µM 99.2% | [4]; [8] 99% | [4]; at 50.0 µM 98.2% | [5]; [8] 99% | [5]; at 50.0 µM 99.3% | [6]; [8] 98% | [6]; at 50.0 µM 99%
inactive: [1]; [7] 4% | [2]; [7] 8% | [3]; [7] 15% | [4]; [7] -9% | [5]; [7] -8% | [6]; [7] -4%

CCOC(=O)N1CCN(CCCCCCOc2c(Cl)cc(Cl)cc2Cl)CC1
inactive: [1]; [7] 45% | [2]; [7] 41% | [4]; [7] 58% | [5]; [7] 64% | [6]; [7] 49%
active: [1]; [8] 98% | [1]; at 50.0 µM 98.7% | [2]; [8] 99% | [2]; at 50.0 µM 96.1% | [3]; [7] 71% | [3]; [8] 99% | [3]; at 50.0 µM 92% | [4]; [8] 98% | [4]; at 50.0 µM 98.4% | [5]; [8] 98% | [5]; at 50.0 µM 97.2% | [6]; [8] 99% | [6]; at 50.0 µM 98.2%

O=c1c(SSc2coc3ccccc3c2=O)coc2ccccc12
active: [1]; [8] 99% | [1]; at 50.0 µM 94.4% | [2]; [8] 96% | [2]; at 50.0 µM 96.3% | [3]; [8] 98% | [3]; at 50.0 µM 87.5% | [4]; [8] 94% | [4]; at 50.0 µM 91.3% | [5]; [8] 94% | [5]; at 50.0 µM 71.9% | [6]; [8] 97% | [6]; at 50.0 µM 93.5%
inactive: [1]; [7] 22% | [2]; [7] 27% | [3]; [7] 27% | [4]; [7] 42% | [5]; [7] 13% | [6]; [7] 17%

COc1ccc(/C(Cl)=C(\c2ccc(OCCN(C)C)cc2)c2ccc(OC(=O)C(C)(C)C)cc2)cc1
inactive: [1]; [7] 23% | [1]; [8] 23% | [2]; [7] 17% | [2]; [8] 17% | [3]; [7] 18% | [3]; [8] 18% | [4]; [7] 10% | [4]; [8] 10% | [4]; at 50.0 µM 60.4% | [5]; [7] 20% | [5]; [8] 20% | [6]; [7] 1% | [6]; [8] 1%
active: [1]; at 50.0 µM 91.8% | [2]; at 50.0 µM 92% | [3]; at 50.0 µM 92.3% | [5]; at 50.0 µM 89.4% | [6]; at 50.0 µM 90%

c1ccc(CCCCc2ccncc2)cc1
active: [1]; at 50.0 µM 87.3% | [3]; at 50.0 µM 94% | [5]; [8] 81% | [5]; at 50.0 µM 93.5% | [6]; at 50.0 µM 88.5%
inactive: [1]; [7] 1% | [1]; [8] 28% | [2]; [7] 1% | [2]; [8] 13% | [2]; at 50.0 µM 46.2% | [3]; [7] 0% | [3]; [8] 47% | [4]; [7] 5% | [4]; [8] 11% | [4]; at 50.0 µM 63.6% | [5]; [7] 24% | [6]; [7] -3% | [6]; [8] 18%

CCCCCCCCCCCCCCCCS(=O)(=O)Cl
inactive: [1]; [7] 40% | [1]; at 50.0 µM 61.5% | [2]; [7] 46% | [2]; at 50.0 µM 32.2% | [3]; [7] 57% | [3]; at 50.0 µM 59.8% | [4]; [7] 31% | [4]; at 50.0 µM -6.35% | [5]; [7] 69% | [5]; at 50.0 µM 46.7% | [6]; [7] 43% | [6]; at 50.0 µM 53.8%
active: [1]; [8] 96% | [2]; [8] 98% | [3]; [8] 77% | [4]; [8] 73% | [5]; [8] 78% | [6]; [8] 99%

O=C(Nc1ccc2c(c1)Cc1cc([N+](=O)[O-])c(F)cc1-2)C(F)(F)F
inactive: [1]; [7] 13% | [1]; [8] 4% | [1]; at 50.0 µM 5.25% | [2]; [7] 1% | [2]; [8] 2% | [2]; at 50.0 µM 49.2% | [3]; [7] 3% | [3]; [8] -20% | [3]; at 50.0 µM 6.55% | [4]; [7] 0% | [4]; [8] 7% | [4]; at 50.0 µM -2.1% | [5]; [7] -3% | [5]; [8] 0% | [5]; at 50.0 µM -4.35% | [6]; [7] 3% | [6]; [8] 3% | [6]; at 50.0 µM 28.5%

COc1ccc2nc3cc(Cl)ccc3c(NCCCCCCNc3c4ccc(Cl)cc4nc4ccc(OC)nc34)c2n1
active: [1]; [8] 87% | [1]; at 50.0 µM 96.9% | [2]; [8] 74% | [2]; at 50.0 µM 98.2% | [3]; [8] 82% | [3]; at 50.0 µM 98.2% | [4]; [8] 80% | [4]; at 50.0 µM 91.5% | [5]; [8] 92% | [5]; at 50.0 µM 96.8% | [6]; [8] 82% | [6]; at 50.0 µM 96.5%
inactive: [1]; [7] 5% | [2]; [7] 6% | [3]; [7] 5% | [4]; [7] 4% | [5]; [7] 3% | [6]; [7] 2%

From PubChem BioAssay (NCI)
